From PubChem BioAssay (NCATS) come the findings set out here.

Records with an inconclusive call do not appear. Calls of active or inactive are those of the source. Unless noted, calls follow the shape of the full dose curve.

Test [1] deals with Estrogen receptor (Homo sapiens) (UniProt P03372). Briefly: qHTS assay for small molecule agonists of estrogen receptor alpha signaling (AID 588514).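 Also: 0% = vehicle only and 100% = reference agonist; nearly all actives have a fitted effect of over 70% in size.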 The method, boiled down: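 Read-out: CCF4 fluorescence from a beta-lactamase reporter in ER-alpha-UAS-bla HEK 293 cells after 18 hrs of compound exposure at 37 C. Normalized to 20 nM 17-beta-estradiol (100%) and DMSO (0%).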
In test [2] the target is Peroxisome proliferator-activated receptor delta (Homo sapiens) (UniProt Q03181). Briefly: qHTS assay for small molecule agonists of peroxisome proliferator-activated receptor delta signaling (AID 588534).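 Also: 0% = DMSO basal wells and 100% = positive control agonist at 10 µM.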 The method, boiled down: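 Titration series tested in agonist mode on beta-lactamase reporter cells; 18 hrs at 37 C after a 5 hr pre-incubation. Readout: CCF4 fluorescence, 2 hrs RT. Hill equation gives EC50 and maximal response.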
In general terms: In qHTS, concentration-response curves come from the screen itself.

The nature of test [3]: qHTS assay for small molecule antagonists of peroxisome proliferator-activated receptor delta signaling (AID 588535; active = well fitted inhibition curve with a large enough effect in the signal ratio, with a control signal flat, not every such curve was filed as active; the % refers to the signal ratio;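 as to max response: cells co-treated with a PPAR-delta agonist as stimulator during compound exposure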). The following applies: HEK293T PPARd-UAS-bla, beta-lactamase FRET ratio, 18 h; 460 nm channel. The method, boiled down: (§1)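 Antagonist-mode qHTS using GeneBLAzer PPAR-delta-UAS-bla HEK293T cells; compound exposure 18 hrs at 37 C over a titration. Ratiometric CCF4 fluorescence at 460/530 nm; concentration-response points fitted to the Hill equation.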

Test [4] has as its target Peroxisome proliferator-activated receptor delta (Homo sapiens) (UniProt Q03181). The test is described as above. The method, boiled down: as §1
The target in test [5] is Vitamin D3 receptor (Homo sapiens) (UniProt P11473). Put plainly: qHTS assay for small molecule antagonists of vitamin D receptor signaling (AID 588541).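 Also: receptor activated by calcitriol during compound treatment; series mostly up to about 77 µM; % is scaled to controls: 0 for no effect and ±100 for the full control effect.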 In a few lines: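 Antagonist-mode beta-lactamase reporter assay: HEK293T VDR-UAS-bla cells were exposed to titrated compound alongside 1-alpha,25-dihydroxyvitamin D3 at 3 nM final for 16 h. Values were normalized to the 50 nM agonist control and DMSO basal, with IC50 and efficacy from Hill equation fits.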

Test [6] concerns the target Retinoic acid receptor RXR-alpha (Homo sapiens) (UniProt P19793). Put plainly: qHTS assay for small molecule agonists of retinoid X receptor alpha signaling (AID 588544).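 Also: 0% = DMSO basal wells and 100% = reference agonist.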
Test [7] addresses Thyroid hormone receptor beta (Homo sapiens) (UniProt P10828). Put plainly: qHTS assay for small molecule agonists of thyroid hormone receptor beta signaling (AID 588545). In a few lines: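 Agonist activity was read as beta-lactamase CCF4 fluorescence (405 ex, 460/530 em), scaled between DMSO (0%) and 10 nM T3 (100%), then Hill-fitted for EC50 and efficacy. HEK 293 TR-UAS-bla cells in 2% charcoal/dextran FBS medium were exposed 18 h at 37 C.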

A short description of test [8]: qHTS assay for small molecule antagonists of retinoid X receptor alpha signaling (AID 588546; active = well fitted inhibition curve with a large enough effect in the signal ratio, with a control signal flat, not every such curve was filed as active; the % refers to the signal ratio;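 also: cells stimulated with 9-cis-retinoic acid as agonist; % is scaled to controls: 0 for no effect and ±100 for the full control effect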). Conditions: HEK293T RXRa-UAS-bla, beta-lactamase ratio, antagonist mode; measured here: W530 green channel, cytotoxicity proxy. In a few lines: (§2)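 Beta-lactamase reporter inhibition, read as CCF4 fluorescence ratio (ex 405, em 460/530 nm) after 2 h at RT. HEK293T UAS-bla cells, 2500/well, were stimulated with 9-cis-RA at 500 or 100 nM final alongside test compound for 18 h at 37 C.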

Test [9] has as its target Retinoic acid receptor RXR-alpha (Homo sapiens) (UniProt P19793). The test is described as above. The following applies: HEK293T RXRa-UAS-bla, beta-lactamase ratio, antagonist mode. The method, boiled down:
as §2

Test [10] addresses Thyroid hormone receptor beta (Homo sapiens) (UniProt P10828). Put plainly: qHTS assay for small molecule antagonists of thyroid hormone receptor beta signaling (AID 588547; active = well fitted inhibition curve with a large enough effect in the signal ratio, with a control signal flat, not every such curve was filed as active; the % refers to the signal ratio;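 also: cells stimulated with 0.4 nM T3 agonist during compound exposure; series mostly up to about 77 µM; % is scaled to controls: 0 for no effect and ±100 for the full control effect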). The following applies: TR-UAS-bla HEK293, beta-lactamase ratio, antagonist mode, 18 h. In a few lines:
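Inhibition of T3-driven (0.4nM final) beta-lactamase reporter activity was measured over 0.59 nM to 92 uM compound after 18 h at 37 C. The cells were GripTite HEK293 TR-UAS-bla in charcoal/dextran-stripped serum, with CCF4 ratio read-out and IC50 from Hill fits.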

Test [11] in a line: qHTS assay for small molecule activators of the p53 signaling pathway (AID 651743; active = well fitted activation curve with a large enough effect in the signal ratio, not every such curve was filed as active; the % refers to the signal ratio; also: series mostly up to about 92 µM; % of control where 0% means no effect). The following applies: HCT-116 p53RE-bla, beta-lactamase FRET ratio, 16 h; activation: stronger effect = higher value. In a few lines:
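A beta-lactamase reporter under p53 response element control, stably carried by HCT-116 cells, reported pathway activation. Test compounds were applied for 16 hours at 37 C, and fluorescence was measured 2 hours after adding the B/G FRET substrate.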

The nature of test [12]: qHTS assay for small molecule activators of the nuclear factor-kappa B (NF-kB) signaling pathway (AID 651749; active = well fitted activation curve with a large enough effect in the signal ratio; the % refers to the signal ratio; also: series mostly up to about 77 µM; % of control where 0% means no effect). The following applies: NF-kB-bla ME-180 cells, beta-lactamase FRET ratio, 16 h; activation: stronger effect = higher value. The method, boiled down: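 FRET-based beta-lactamase detection in ME-180 cells reports NF-kB response-element-driven transcription following overnight (16 hr) compound treatment.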

A short description of test [13]: qHTS assay for environmental chemicals that activate the Aryl hydrocarbon Receptor (AhR) signaling pathway (AID 651777; active = well fitted curve in the direction sought with a large enough effect; an effect the other way counts as inactive or inconclusive; also: % of control where 0% means no effect; nearly all actives have a fitted effect of over 15% in size). The following applies: 1A2-DRE human hepatoma cells, luciferase, 24 h; activation: stronger effect = higher value. The method, boiled down: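 Measured luciferase activity, read 30 min after One-Glo addition at room temperature, from human hepatoma cells bearing a dioxin response element–CYP1A2 promoter reporter and exposed to compound for 24 hr at 37 C.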

Test [14] has as its target Peroxisome proliferator-activated receptor alpha (Homo sapiens) (UniProt Q07869). Briefly: qHTS assay for small molecule agonists of the peroxisome proliferator-activated receptor alpha (PPARalpha) signaling pathway (AID 651778; active = well fitted curve in the direction sought with a large enough effect; an effect the other way counts as inactive or inconclusive; also: % of control where 0% means no effect). The following applies: PathHunter PPARalpha complementation, chemiluminescence, 6 h; max response: stronger effect = higher value. In a few lines: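 Chemiluminescence from complemented enzyme reported PPARalpha activation in cells after 6 hr of compound treatment at 37 C. The detection reagent was incubated for 60 min at room temperature, and compounds were scored as agonists.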

Test [15] in a line: qHTS assay for small molecule agonists of the antioxidant response element (ARE) signaling pathway measured by Nrf2-dependant transcriptional activity (AID 720636; active = well fitted curve in the direction sought with a large enough effect in the repeat runs; an effect the other way counts as inactive or inconclusive;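 also: HepG2 cells with an ARE-driven luciferase reporter; % of control where 0% means no effect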). The method, boiled down:
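In HepG2 cells engineered with an Nrf2-responsive luciferase gene, ARE induction was quantified as luminescence after 16 hr compound treatment at 37 C.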

The nature of test [16]: qHTS assay for small molecule agonists of the antioxidant response element (ARE) signaling pathway measured by Nrf2-dependant transcriptional activity - cell viability counter screen (AID 720653; active = well fitted curve in the direction sought with a large enough effect in the repeat runs; an effect the other way counts as inactive or inconclusive; also: % is scaled to controls: 0 for no effect and ±100 for the full control effect). The following applies: ARE-bla HepG2 viability, CellTiter-Glo ATP luminescence, 16 h; max response: stronger effect = lower value. In a few lines: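 Cytotoxicity counter screen: intracellular ATP quantified by CellTiter-Glo luminescence in the same ARE-bla HepG2 plates, after 16 h compound exposure and a 2 h beta-lactamase substrate step.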

The nature of test [17]: qHTS assay for cell viability of HEK293 cells (AID 743288; active = well fitted curve in the direction sought with a large enough effect; an effect the other way counts as inactive or inconclusive; also: % is scaled to controls: 0 for no effect and ±100 for the full control effect; nearly all actives have a fitted effect of over 50% in size). The following applies: ATP luminescence (CellTiter-Glo), 18 h; max response: stronger effect = lower value. The method, boiled down: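 Steps: plate 2,000 parental HEK293 cells per well; incubate ≥5 h, 37 C; add compounds in DMSO; incubate 18 h, 37 C; add CellTiter-Glo; wait 30 min at room temperature; read luminescence.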

The nature of test [18]: qHTS assay for cell viability of the p53RE-bla HCT-116 cell line (AID 743292; active = well fitted curve in the direction sought with a large enough effect; an effect the other way counts as inactive or inconclusive; also: % is scaled to controls: 0 for no effect and ±100 for the full control effect; nearly all actives have a fitted effect of over 55% in size). In a few lines: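 Intracellular ATP of p53RE-bla HCT-116 cells measured by luciferase luminescence following 16 h compound incubation at 37 C; DMSO-only wells served as vehicle controls.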
The target in test [19] is Nuclear receptor subfamily 1 group I member 2 (Rattus norvegicus) (UniProt Q9R1A7). Put plainly: qHTS assay for small molecule activators of the rat pregnane X receptor (rPXR) signaling pathway (AID 651751; call rule not given here; also: 0% is about no effect). Conditions: rPXR reporter cells, luciferase (One-Glo), 24 h.
Test [20] has as its target Glucocorticoid receptor (Homo sapiens) (UniProt P04150). Briefly: qHTS assay for small molecule antagonists of glucocorticoid receptor signaling (AID 588533; active = well fitted inhibition curve with a large enough effect in the signal ratio, with a control signal flat, not every such curve was filed as active; the % refers to the signal ratio). In a few lines:
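Antagonist-mode qHTS: compound titrations added to GRE-bla HeLa cells, then dexamethasone 2 nM final; 18 h, 37 C. CCF4 FRET fluorescence normalized to dexamethasone and DMSO; IC50 from Hill fit.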

Chain of Vitamin D3 receptor (Homo sapiens) (P11473 whole entry, looked up): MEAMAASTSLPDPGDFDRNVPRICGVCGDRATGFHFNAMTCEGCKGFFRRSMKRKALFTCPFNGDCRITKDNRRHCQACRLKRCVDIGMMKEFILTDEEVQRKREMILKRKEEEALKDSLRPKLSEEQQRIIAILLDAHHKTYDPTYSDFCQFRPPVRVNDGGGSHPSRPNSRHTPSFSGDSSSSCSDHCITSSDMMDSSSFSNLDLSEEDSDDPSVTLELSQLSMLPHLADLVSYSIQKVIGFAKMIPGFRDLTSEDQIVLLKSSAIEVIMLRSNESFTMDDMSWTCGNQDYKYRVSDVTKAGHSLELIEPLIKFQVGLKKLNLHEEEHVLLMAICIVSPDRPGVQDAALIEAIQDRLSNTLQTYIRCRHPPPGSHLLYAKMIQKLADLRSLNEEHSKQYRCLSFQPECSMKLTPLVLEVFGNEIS
Chain of Retinoic acid receptor RXR-alpha (Homo sapiens) (P19793 whole entry, looked up): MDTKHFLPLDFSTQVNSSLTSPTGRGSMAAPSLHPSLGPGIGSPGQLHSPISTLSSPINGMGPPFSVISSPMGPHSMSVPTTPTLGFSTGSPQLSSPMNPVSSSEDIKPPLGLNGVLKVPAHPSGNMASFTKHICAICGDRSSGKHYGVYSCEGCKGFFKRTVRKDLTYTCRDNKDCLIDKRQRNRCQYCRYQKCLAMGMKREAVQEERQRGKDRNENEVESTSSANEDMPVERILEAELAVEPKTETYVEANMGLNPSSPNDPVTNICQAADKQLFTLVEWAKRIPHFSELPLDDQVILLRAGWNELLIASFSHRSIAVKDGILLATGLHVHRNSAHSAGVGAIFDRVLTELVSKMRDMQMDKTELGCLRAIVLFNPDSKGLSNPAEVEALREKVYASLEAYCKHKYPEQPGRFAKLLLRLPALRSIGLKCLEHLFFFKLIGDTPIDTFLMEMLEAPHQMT
Chain of Glucocorticoid receptor (Homo sapiens) (P04150 whole entry, looked up): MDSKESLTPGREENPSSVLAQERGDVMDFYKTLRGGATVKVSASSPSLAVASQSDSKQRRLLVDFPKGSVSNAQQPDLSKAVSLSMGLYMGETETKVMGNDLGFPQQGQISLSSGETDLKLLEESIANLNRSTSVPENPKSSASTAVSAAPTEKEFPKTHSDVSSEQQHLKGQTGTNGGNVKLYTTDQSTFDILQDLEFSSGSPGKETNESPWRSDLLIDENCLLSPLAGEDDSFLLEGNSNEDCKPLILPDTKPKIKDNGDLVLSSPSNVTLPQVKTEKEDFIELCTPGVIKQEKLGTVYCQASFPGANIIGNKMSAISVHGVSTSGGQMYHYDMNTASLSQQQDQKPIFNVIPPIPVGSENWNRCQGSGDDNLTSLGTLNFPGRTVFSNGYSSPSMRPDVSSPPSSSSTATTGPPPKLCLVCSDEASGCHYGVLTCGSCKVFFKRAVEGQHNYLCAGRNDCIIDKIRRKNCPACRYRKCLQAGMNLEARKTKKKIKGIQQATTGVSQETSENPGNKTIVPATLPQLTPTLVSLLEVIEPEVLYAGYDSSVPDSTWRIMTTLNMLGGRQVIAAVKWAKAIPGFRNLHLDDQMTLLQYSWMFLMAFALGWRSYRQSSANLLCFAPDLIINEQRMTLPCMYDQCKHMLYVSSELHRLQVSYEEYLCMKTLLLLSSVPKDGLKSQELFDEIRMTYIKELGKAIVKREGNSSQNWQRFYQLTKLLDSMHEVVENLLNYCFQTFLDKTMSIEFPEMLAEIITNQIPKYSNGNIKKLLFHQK
Chain of Estrogen receptor (Homo sapiens) (P03372 whole entry, looked up): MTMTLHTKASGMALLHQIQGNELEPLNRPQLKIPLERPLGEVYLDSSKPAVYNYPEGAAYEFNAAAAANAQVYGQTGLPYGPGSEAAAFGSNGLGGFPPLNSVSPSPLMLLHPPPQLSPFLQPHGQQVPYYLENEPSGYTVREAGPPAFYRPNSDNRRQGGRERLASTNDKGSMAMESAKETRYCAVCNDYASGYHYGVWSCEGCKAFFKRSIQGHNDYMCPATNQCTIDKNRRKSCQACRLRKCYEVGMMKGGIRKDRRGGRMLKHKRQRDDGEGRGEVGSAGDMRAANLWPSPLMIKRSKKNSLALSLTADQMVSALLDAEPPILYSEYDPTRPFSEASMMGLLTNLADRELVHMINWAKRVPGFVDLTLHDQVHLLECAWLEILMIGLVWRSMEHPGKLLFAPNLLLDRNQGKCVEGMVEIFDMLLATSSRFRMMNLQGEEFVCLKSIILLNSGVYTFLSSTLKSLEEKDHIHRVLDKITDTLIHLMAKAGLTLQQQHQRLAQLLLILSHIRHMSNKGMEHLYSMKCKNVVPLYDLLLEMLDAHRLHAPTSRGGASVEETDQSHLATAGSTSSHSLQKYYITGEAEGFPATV
Chain of Thyroid hormone receptor beta (Homo sapiens) (P10828 whole entry, looked up): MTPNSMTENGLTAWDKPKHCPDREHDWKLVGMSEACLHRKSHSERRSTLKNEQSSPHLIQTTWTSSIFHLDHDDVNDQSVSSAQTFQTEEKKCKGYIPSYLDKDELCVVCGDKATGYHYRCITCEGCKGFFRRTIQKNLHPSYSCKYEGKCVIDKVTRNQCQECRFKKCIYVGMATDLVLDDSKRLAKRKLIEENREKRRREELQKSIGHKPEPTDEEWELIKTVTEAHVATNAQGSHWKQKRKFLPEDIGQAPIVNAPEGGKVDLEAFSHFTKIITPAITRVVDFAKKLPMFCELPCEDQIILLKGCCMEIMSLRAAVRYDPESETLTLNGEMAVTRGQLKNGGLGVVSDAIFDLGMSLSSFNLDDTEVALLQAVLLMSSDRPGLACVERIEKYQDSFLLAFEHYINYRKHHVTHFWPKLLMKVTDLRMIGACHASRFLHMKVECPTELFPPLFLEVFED
Chain of Nuclear receptor subfamily 1 group I member 2 (Rattus norvegicus) (Q9R1A7 whole entry, looked up): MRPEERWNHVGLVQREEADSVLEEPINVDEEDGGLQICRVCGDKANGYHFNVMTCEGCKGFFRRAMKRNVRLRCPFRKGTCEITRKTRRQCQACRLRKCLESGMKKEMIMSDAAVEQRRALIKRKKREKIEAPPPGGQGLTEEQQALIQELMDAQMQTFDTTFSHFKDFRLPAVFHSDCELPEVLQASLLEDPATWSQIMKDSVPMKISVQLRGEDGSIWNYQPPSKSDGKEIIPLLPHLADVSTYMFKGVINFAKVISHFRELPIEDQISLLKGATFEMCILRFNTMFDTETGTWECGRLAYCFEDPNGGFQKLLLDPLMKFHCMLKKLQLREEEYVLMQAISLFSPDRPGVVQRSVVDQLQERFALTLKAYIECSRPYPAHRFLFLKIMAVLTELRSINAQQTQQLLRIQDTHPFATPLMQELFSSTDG
Chain of Peroxisome proliferator-activated receptor alpha (Homo sapiens) (Q07869 whole entry, looked up): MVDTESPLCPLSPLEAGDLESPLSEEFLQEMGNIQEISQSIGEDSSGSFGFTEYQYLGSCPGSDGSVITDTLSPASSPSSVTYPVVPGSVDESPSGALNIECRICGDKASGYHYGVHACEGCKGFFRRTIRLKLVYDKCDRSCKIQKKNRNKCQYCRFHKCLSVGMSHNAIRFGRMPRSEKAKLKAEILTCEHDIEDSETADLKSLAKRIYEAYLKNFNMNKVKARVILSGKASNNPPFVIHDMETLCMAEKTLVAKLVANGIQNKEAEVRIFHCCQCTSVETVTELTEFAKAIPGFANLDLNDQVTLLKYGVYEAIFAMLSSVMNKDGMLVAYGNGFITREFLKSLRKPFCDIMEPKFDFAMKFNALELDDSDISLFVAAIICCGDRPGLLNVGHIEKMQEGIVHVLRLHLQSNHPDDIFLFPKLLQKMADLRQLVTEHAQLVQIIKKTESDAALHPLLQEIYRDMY
Chain of Peroxisome proliferator-activated receptor delta (Homo sapiens) (Q03181 whole entry, looked up): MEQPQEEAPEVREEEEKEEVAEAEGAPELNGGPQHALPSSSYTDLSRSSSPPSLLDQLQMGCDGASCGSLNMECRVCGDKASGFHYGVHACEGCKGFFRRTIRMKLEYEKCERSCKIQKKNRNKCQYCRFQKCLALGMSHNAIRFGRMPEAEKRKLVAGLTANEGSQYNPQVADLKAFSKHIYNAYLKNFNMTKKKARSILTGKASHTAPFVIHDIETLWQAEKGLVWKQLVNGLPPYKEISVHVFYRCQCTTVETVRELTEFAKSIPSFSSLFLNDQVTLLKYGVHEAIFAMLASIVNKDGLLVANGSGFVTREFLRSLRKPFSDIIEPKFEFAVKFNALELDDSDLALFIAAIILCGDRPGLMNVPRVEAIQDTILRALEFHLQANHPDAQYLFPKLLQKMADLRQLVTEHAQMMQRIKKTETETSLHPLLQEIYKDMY

Regarding `CC(C)(C)OOC(C)(C)c1ccc(C(C)(C)OOC(C)(C)C)cc1`, the Potency entry in test [1], in [4], in test [5], in test [6], in test [7] and in test [15] was “inactive” in each case. The Potency result in [18] was “inactive”. The call in test [2] was inactive. Besides, the max response is 6.63% in test [3]; -15.9% in [8]; -5.44% (inactive) in [9]; 0.719% (inactive) in test [14]; -7.74% (inactive) in test [16]; -8.57% (inactive) in [17]. Further, the max response in [19] is 4.08% (inactive). The activity change % (negative = inhibition) in [10] is 10.7% (inactive). For the same compound, the activation in test [11] is 0.499% (inactive); in test [12], 0.854% (inactive); in test [13] it was 0.613% (inactive).
With `O=C(O)C(F)(F)C(F)(F)C(F)(F)C(F)(F)C(F)(F)F`, the Potency result in [20], in test [4], in test [5], in test [6], in test [7] and in test [18] was “inactive” in each case. The result in [2] was inactive. The max response in test [3] was -15.9%; in [8], 3.1%; in [14], 4.72% (inactive); in test [16], 3.24% (inactive); in test [17], -9.96% (inactive); in test [19], 2.05% (inactive). Besides, the activity change % (negative = inhibition) in test [10] is 8.21% (inactive). The results for the activation in test [11] and in test [13] were -4.82% (inactive) and 0.455% (inactive), respectively.
For the compound `Nc1cnn(-c2ccccc2)c(=O)c1Cl`, the Potency entry in [20], in test [4], in test [5], in test [6], in [7] and in [15] was “inactive” throughout. In addition, the Potency entry in test [18] is “inactive”. In [2], the result was inactive. Also, the max response was 13.7% in test [3]; -1.68% in test [8]; -7.65% (inactive) in [9]; -1.54% (inactive) in test [14]; 11.3% (inactive) in test [16]; -10.4% (inactive) in test [17]. The max response in test [19] is 4.89% (inactive). Besides, the activity change % (negative = inhibition) in [10] is -13.7% (inactive). The activation in [11] is -0.0509% (inactive); in test [12] it was -0.283% (inactive); in test [13] it was 6.85% (inactive).
Regarding `CCOP(=O)(OCC)OC(Cl)C(Cl)(Cl)Cl` (centres undefined), the Potency result in test [1], in [20], in test [4], in [6], in test [7] and in [18] was “inactive” each time. In addition, the compound was called inactive in test [2]. Moreover, the max response was 51.3% in [3]; -13.7% in [8]; -17.2% (inactive) in test [9]; -2.65% (inactive) in test [14]; -17.4% (inactive) in test [16]; -7.64% (inactive) in [17]. Besides, in test [19], the max response is 2.92% (inactive). Further, in test [10], the activity change % (negative = inhibition) was -2.35% (inactive). The activation was -3.88% (inactive) in test [11], 1.4% (inactive) in test [12] and 2.83% (inactive) in test [13].
As for `C#CCN1C(=O)COc2cc(F)c(N3C(=O)C4=C(CCCC4)C3=O)cc21`, the Potency result in [1], in test [20], in [5], in test [6], in [7] and in test [15] was “inactive” throughout. In addition, in test [18], the Potency entry was “inactive”. Further, the outcome in test [2] was inactive. Further, the max response in test [8] was 5.82%; in test [9] it was -8.58% (inactive); in [14] it was -2.95% (inactive); in test [16], -24.6% (inactive); in test [17] it was -11.7% (inactive); in [19], 6.57% (inactive). In addition, the activity change % (negative = inhibition) in test [10] was -4.79% (inactive). Moreover, the activation in [12] was -1.45% (inactive); in test [13], 0.764% (inactive).
In the case of `CCOP(=O)(OCC)SCS(=O)(=O)C(C)(C)C`, the Potency result in test [1], in test [20], in test [4], in test [5], in test [6] and in test [7] was “inactive” each time. In addition, the Potency result in [15] and in [18] was “inactive” each time. For the same compound, the result in test [2] was inactive. Moreover, the max response in test [3] is -7.9%; in [8], -4.31%; in test [9] it was 2.18% (inactive); in test [14], -3.37% (inactive); in [16], 1.67% (inactive); in test [17], -4.67% (inactive). Besides, the max response in test [19] is 5.96% (inactive). The activity change % (negative = inhibition) in test [10] is -16.4% (inactive). For the same compound, the activation in test [11] was 2.21% (inactive); in test [12], -0.0868% (inactive); in test [13] it was 2.25% (inactive).
